Results as given in PubChem BioAssay (NCI).
This is part of a sample that, as a whole, favours compounds with a hit. Of some 79,000 tested, about 15% had one in any assay. Calls of active or inactive are those of the source. No stated cut-off is given here; in the data, active means growth inhibition above about 70%; inactive means the rest.

Legend:
[1] = NCI Yeast Anticancer Drug Screen. Data for the rad50 strain (AID 155);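 further: 0% = growth of vehicle-only cultures of the same strain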; details: S. cerevisiae rad50 strain growth inhibition, hits give high values
Procedure, shortened: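 Compounds were tested on a yeast strain with an engineered DNA damage repair alteration; the reported value is growth inhibition normalised to vehicle treatment.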

[2] = NCI Yeast Anticancer Drug Screen. Data for the mec2-1 strain (AID 157); details: S. cerevisiae mec2-1 strain, hits give high values
Procedure, shortened: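 Test agents were screened against the mec2-1 yeast strain, with defined DNA repair or cell cycle alteration. Growth was scored as inhibition against vehicle-only controls.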

[3] = NCI Yeast Anticancer Drug Screen. Data for the sgs1 mgt1 strain (AID 161);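 further: 0% = growth of cultures given vehicle only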; details: S. cerevisiae sgs1 mgt1 strain, hits give high values
Procedure, shortened: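 Inhibition of yeast growth, normalised to vehicle-treated controls, is reported for a strain bearing genetic alterations in DNA damage repair.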

[4] = NCI Yeast Anticancer Drug Screen. Data for the cln2 rad14 strain (AID 165);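 further: 0% = growth equal to vehicle treated cultures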; details: S. cerevisiae cln2 rad14 strain, hits give high values
Procedure, shortened: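 Growth of compound-exposed yeast (cln2 rad14 genotype) measured and expressed as inhibition relative to vehicle.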

[5] = NCI Yeast Anticancer Drug Screen. Data for the bub3 strain (AID 167); details: S. cerevisiae bub3 mutant strain, hits give high values
Procedure, shortened: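 Growth of a checkpoint-deficient yeast mutant is measured after compound exposure. Values represent inhibition relative to vehicle.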

[6] = NCI Yeast Anticancer Drug Screen. Data for the mlh1 rad18 strain (AID 175); details: S. cerevisiae mlh1 rad18 strain growth inhibition, hits give high values
Procedure, shortened: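 In this whole-cell yeast screen, a strain with altered DNA damage repair is challenged with compound, and its growth is measured against matched vehicle-treated controls.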

[7] = at 5.0 µM (retest, dose inferred, filed as 0.5)
[8] = at 50.0 µM (retest, dose inferred, filed as 5.0)

Measured: growth inhibition

Cc1ncc(Br)c(C(=O)O)n1
inactive: [1]; [7] 0% | [1]; [8] -7% | [1]; at 50.0 µM 6.65% | [2]; [7] 1% | [2]; [8] 3% | [2]; at 50.0 µM 19.3% | [3]; [7] 5% | [3]; [8] -3% | [3]; at 50.0 µM 3.1% | [4]; [7] -5% | [4]; [8] 1% | [4]; at 50.0 µM 34.2% | [5]; [7] -4% | [5]; [8] -6% | [5]; at 50.0 µM 0.75% | [6]; [7] -1% | [6]; [8] -8% | [6]; at 50.0 µM 52.9%

OC(c1ccccc1)c1cccc2ccccc12 (stereo not given)
active: [1]; at 50.0 µM 91.3%
inactive: [1]; [7] -1% | [1]; [8] 47% | [2]; [7] -5% | [2]; [8] 14% | [2]; at 50.0 µM 67.3% | [3]; [7] 20% | [3]; [8] 25% | [3]; at 50.0 µM -1.85% | [4]; [7] -8% | [4]; [8] 18% | [4]; at 50.0 µM 44.8% | [5]; [7] -1% | [5]; [8] 30% | [5]; at 50.0 µM 67% | [6]; [7] -1% | [6]; [8] 25% | [6]; at 50.0 µM 43.1%

COc1cc2cc[n+]3c4ccc([N+](=O)[O-])cc4ccc3c2cc1OC
active: [1]; [7] 73% | [1]; [8] 81% | [2]; [8] 73% | [3]; [8] 80% | [3]; at 50.0 µM 70% | [4]; [8] 71% | [5]; [8] 81%
inactive: [1]; at 50.0 µM 44.8% | [2]; [7] 14% | [2]; at 50.0 µM 55.5% | [3]; [7] 42% | [4]; [7] 31% | [4]; at 50.0 µM 68.3% | [5]; [7] 43% | [5]; at 50.0 µM 57.7% | [6]; [7] 66% | [6]; [8] 69% | [6]; at 50.0 µM 46%

CCCCCCCCCCCCOC(=O)C[n+]1cccc(C(N)=O)c1
active: [1]; [8] 99% | [1]; at 50.0 µM 99.8% | [2]; [8] 99% | [2]; at 50.0 µM 99.7% | [3]; [8] 81% | [3]; at 50.0 µM 99.8% | [4]; [8] 96% | [4]; at 50.0 µM 98.2% | [5]; [8] 99% | [5]; at 50.0 µM 99.6% | [6]; [8] 99% | [6]; at 50.0 µM 99.7%
inactive: [1]; [7] -1% | [2]; [7] -4% | [3]; [7] -3% | [4]; [7] -8% | [5]; [7] -6% | [6]; [7] -4%

CN(C)c1ccc(N=Nc2ccc(/C=C3\CCOC3=O)cc2)cc1
inactive: [1]; [7] -4% | [1]; [8] 4% | [1]; at 50.0 µM -3.65% | [2]; [7] -5% | [2]; [8] -1% | [2]; at 50.0 µM 19.4% | [3]; [7] -6% | [3]; [8] -6% | [3]; at 50.0 µM -0.65% | [4]; [7] -3% | [4]; [8] 4% | [4]; at 50.0 µM 37.2% | [5]; [7] -3% | [5]; [8] 7% | [5]; at 50.0 µM -2.45% | [6]; [7] -1% | [6]; [8] 3% | [6]; at 50.0 µM 12.4%

COc1cc(C(c2ccccc2)c2ccccc2)c2ccccc2c1O
inactive: [1]; [7] 15% | [1]; [8] 51% | [1]; at 50.0 µM 33.3% | [2]; [7] 15% | [2]; [8] 41% | [2]; at 50.0 µM 16.6% | [3]; [7] -17% | [3]; [8] 25% | [3]; at 50.0 µM 61.4% | [4]; [7] 13% | [4]; at 50.0 µM 44.9% | [5]; [7] 8% | [5]; at 50.0 µM 40.2% | [6]; [7] 24%
active: [4]; [8] 73% | [5]; [8] 70% | [6]; [8] 75% | [6]; at 50.0 µM 74%

O=c1nc(N2CCCC2)nc(N2CCCC2)s1
inactive: [1]; [7] -16% | [1]; [8] -8% | [1]; at 50.0 µM -11.4% | [2]; [7] 4% | [2]; [8] -14% | [2]; at 50.0 µM 0.8% | [3]; [7] -1% | [3]; [8] -11% | [3]; at 50.0 µM -9.25% | [4]; [7] 14% | [4]; [8] -5% | [4]; at 50.0 µM -38.6% | [5]; [7] -7% | [5]; [8] -10% | [5]; at 50.0 µM -4.15% | [6]; [7] 14% | [6]; [8] -1% | [6]; at 50.0 µM 7.45%

CC1(C)OC2C(COC(c3ccccc3)(c3ccccc3)c3ccccc3)OC(n3cnc4c(=O)[nH]cnc43)C2O1 (stereo not given)
inactive: [1]; [7] 43% | [1]; at 50.0 µM 69% | [2]; [7] 62% | [2]; at 50.0 µM 62% | [3]; [7] 24% | [3]; at 50.0 µM 56.5% | [4]; [7] 19% | [4]; at 50.0 µM 50.9% | [5]; [7] 30% | [5]; at 50.0 µM 49.9% | [6]; at 50.0 µM 61.9%
active: [1]; [8] 97% | [2]; [8] 99% | [3]; [8] 99% | [4]; [8] 97% | [5]; [8] 98% | [6]; [7] 84% | [6]; [8] 98%

N#Cc1c(Cl)nsc1-c1ccc([N+](=O)[O-])cc1
active: [1]; at 50.0 µM 91.2% | [2]; at 50.0 µM 93% | [3]; at 50.0 µM 91.1% | [4]; at 50.0 µM 88.8% | [5]; [8] 80% | [5]; at 50.0 µM 92.3% | [6]; [8] 87% | [6]; at 50.0 µM 84.6%
inactive: [1]; [7] -6% | [1]; [8] 35% | [2]; [7] 7% | [2]; [8] 65% | [3]; [7] 1% | [3]; [8] 33% | [4]; [7] 27% | [4]; [8] 59% | [5]; [7] -6% | [6]; [7] 7%

CC(=O)OC1CCC2(C)C(C1)C(OC(C)=O)CC1C3CCC(c4cccc(=O)o4)C3(C)CCC12 (stereo not given)
inactive: [1]; [7] 2% | [1]; [8] 64% | [2]; [7] 11% | [3]; [7] 17% | [4]; [7] 5% | [5]; [7] -2% | [6]; [7] -6% | [6]; [8] 66%
active: [1]; at 50.0 µM 85.1% | [2]; [8] 84% | [2]; at 50.0 µM 86.7% | [3]; [8] 72% | [3]; at 50.0 µM 84.8% | [4]; [8] 76% | [4]; at 50.0 µM 84.9% | [5]; [8] 79% | [5]; at 50.0 µM 81.2% | [6]; at 50.0 µM 85%
